Compound activity from PubChem BioAssay.
Compounds with a hit are over-represented: about 2.3% of the library has one in this group of screens.
aSyn UTR inh = 5' untranslated region of α-synuclein, MLPCN primary screen. alpha-synuclein 5'UTR reporter, inhibitor activity. inhibition, % (tested at 7.5 µM). 300,000 compounds, 0.82% hits. AID 1813; in the data active = inhibition above about 60%;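 note: H4 neuroglioblastoma cells stably carrying SNCA 5'UTR luciferase fusion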
Jurkat NFkB inh = lowers PMA/ionomycin-induced NF-kB signal in Jurkat cells | PMA/ionomycin-induced NF-kB luciferase reporter, luminescence | inhibition, % at 4 µM | 330,000 compounds, 0.53% hits; in the data active = inhibition above about 50%
Gli-Sufu antag = Gli-Sufu pathway antagonism. AID 588413. inhibition, % at 5 µM. 340,000 compounds, 0.74% hits. Sufu-KO-LIGHT fibroblasts, Gli luciferase reporter luminescence;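 active = inhibition above about 55%, limit read from the data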
TAG inh = inhibitors of triacylglycerol accumulation; inhibition, % at 12.5 µM; H9c2 cells, Nile Red lipid (TAG) fluorescence; cells loaded with 200 µM oleic acid; 230,000 compounds, 0.66% hits;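 active = pattern-corrected inhibition of lipid staining of at least 50% with the nuclear-stain viability signal not falling by more than 50%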
Shn3 3UTR inh = reduces Shn3 3'UTR luciferase signal in osteoblasts; Clone20 osteoblast Shn3 3'UTR firefly luciferase, 24 h; inhibition, % at 12.5 µM; 360,000 compounds, 0.52% hits; AID 588674;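 active = mean inhibition of at least 75% with every replicate also reaching 75%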
697 NFkB inh = lowers PMA/ionomycin-induced NF-kB signal in 697 B cells. inhibition, % at 4 µM. 697 B-cell NF-kB luciferase reporter, 16 h. 330,000 compounds, 0.33% hits; in the data active = inhibition above about 35%
Of the large screens only hits and unclear results are named; the others gave an inactive call.

O=C(OCc1ccccc1)N(CCCCN(CCCNCc1ccccc1)C(=O)OCc1ccccc1)CCCNCc1ccccc1	Shn3 3UTR inh 99 (no result: aSyn UTR inh, Jurkat NFkB inh, 697 NFkB inh)
COc1ccc(/C=N/NC(=O)c2nnn(-c3nonc3N)c2-c2cccc(OC)c2)cc1	none (no result: TAG inh)
CCC(C)c1ccc(NS(=O)(=O)c2c(C)[nH]c(=O)[nH]c2=O)cc1 (stereo not drawn)	none (no result: TAG inh)
COc1ccc(N(C)C(=O)c2ccc3snnc3c2)cc1	Shn3 3UTR inh 86.8
CC(=O)Nc1ccc(NC(=O)C(C)Oc2ccc(Cl)cc2Cl)cc1 (stereo not drawn)	none (no result: TAG inh)
Cc1ccccc1CS(=O)(=O)c1ncc(Cl)c(C(=O)Nc2ccc(F)cc2)n1	aSyn UTR inh 64, Shn3 3UTR inh 95 (no result: Jurkat NFkB inh, TAG inh, 697 NFkB inh)
N#Cc1c(NCc2ccccc2)ccnc1NCc1cccnc1	Shn3 3UTR inh 85
CC1CCN(Cc2c(C(=O)N/N=C/c3cc(Cl)ccc3O)nnn2-c2nonc2N)CC1	aSyn UTR inh 62, Gli-Sufu antag 80, Shn3 3UTR inh 90 (no result: TAG inh)
COc1ccc(OCC(O)CNC(C)c2ccccc2)cc1 (stereo not drawn)	none (no result: TAG inh)
Cc1nc2c(-c3ccc(Cl)cc3)c(C)[nH]n2c(=O)c1Cc1ccccc1	aSyn UTR inh 78
COc1ccc(Cl)cc1NC(=O)c1cnc2sccn2c1=O	none
CCc1ccc2c(CN3CCN(S(=O)(=O)c4cccs4)CC3)cc(=O)oc2c1	none (no result: TAG inh)
c1ccc(CCNc2nc(-c3ccncc3)cs2)cc1	none
CCc1ccc(NC(=O)c2cnn3ccccc23)cc1	aSyn UTR inh 78
Cc1cc(N2CCOCC2)n2nc(C)c(-c3ccccc3Cl)c2n1	none (no result: TAG inh)
c1ccn2cc(-c3ccc4c(c3)OCCO4)nc2c1	aSyn UTR inh 98
CCCC(NCC(O)COc1ccc(-c2ccccc2)cc1)c1ccccc1 (stereo not drawn)	aSyn UTR inh 82.8
CC1(C)C(=O)NCCN1C(=O)CC1C(=O)NCCN1CC(c1ccccc1)c1ccccc1 (stereo not drawn)	none
Cc1nc2ccc(NC(=O)COc3ccccc3F)cc2s1	none
CC1CCCN(C(=O)c2ccc(S(=O)(=O)N3CCC(c4nc5ccccc5s4)CC3)cc2)C1 (stereo not drawn)	none (no result: TAG inh)
O=C(CCc1ccccc1)NNc1cc(N2CCCCC2)nc(N2CCCCC2)n1	aSyn UTR inh 82.4
Fc1ccc(/C=C2\CCCC3=C2Nc2ncnn2C3c2ccc(F)cc2)cc1 (stereo not drawn)	Shn3 3UTR inh 97
CCc1ccc(N=c2c([N+](=O)[O-])nn(-c3ccc4c(c3)OCCO4)n2O)cc1	none
O=S(=O)(c1ccc(NC(=S)NCc2cccnc2)cc1)N1CCCCC1	aSyn UTR inh 86.4
CCOc1ccc(C(=O)O/N=C(\N)c2ccccn2)cc1	aSyn UTR inh 61.6
Cc1ccc(N=Nc2ccc(O)c3ncccc23)cc1C	aSyn UTR inh 73.8 (no result: TAG inh)
Cc1cc2[nH]c3c4ccccc4nc(C)c3c2cc1C	none (no result: aSyn UTR inh, Jurkat NFkB inh, 697 NFkB inh)
COc1ccccc1C(=O)NNC(=S)NC(=O)c1cc(OC)c(OC)c(OC)c1	aSyn UTR inh 72.5
Cc1onc(-c2ccccc2)c1C(=O)Nc1ncc([N+](=O)[O-])s1	none (no result: TAG inh)
C[C@H]1CN([C@@H](C)CO)C(=O)c2cccc(NC(=O)Nc3ccc(C(F)(F)F)cc3)c2O[C@@H]1CN(C)Cc1ccc(Cl)c(Cl)c1	TAG inh 56 (no result: aSyn UTR inh)
O=C(NC1CCCc2ccccc21)c1n[nH]c(=O)c2ccccc12 (stereo not drawn)	aSyn UTR inh 87.5
Oc1ccc(N=Nc2ccccc2C(F)(F)F)c2cccnc12	aSyn UTR inh 71.6, Shn3 3UTR inh 90.0 (no result: TAG inh)
COc1ccc(CCNC(=O)CSCc2ccc([N+](=O)[O-])cc2)cc1OC	none (no result: TAG inh)
CCN(CC)c1nc(Nc2ccc(Cl)cc2)nc(OCC#N)n1	aSyn UTR inh 70.0
CCOC(=O)C1=C(CNCc2ccc(F)cc2)NC(=O)NC1c1cccc([N+](=O)[O-])c1 (stereo not drawn)	none
Cc1ccc2cc(NC(=O)c3cccc(F)c3)ccc2n1	none
COC(=O)Nc1nc(-c2ccccc2)c(C(=O)c2ccc(Cl)cc2)s1	aSyn UTR inh 94 (no result: TAG inh)
CCOc1ccc(-c2cc(CCCC(=O)NCCc3ccccc3)no2)cc1	aSyn UTR inh 62
Cc1nn(-c2ccccc2)c(C)c1/C=N/n1c(-c2ccc(C(C)(C)C)cc2)n[nH]c1=S	none
CCOc1ccccc1C(=O)N[C@H](C(=O)NCc1ccccc1)C(C)C	none
CCCCOc1cccc(C(=O)Nc2ccc(NC(=O)c3cccs3)cc2)c1	aSyn UTR inh 64 (no result: TAG inh)
COc1ccc(S(=O)(=O)N2CCOCC2)cc1NC(=O)CCNC(=O)c1ccc(Cl)cc1	none (no result: aSyn UTR inh)
OCCN(CCO)CC(O)COc1ccc(Br)cc1 (stereo not drawn)	none
